{"source": "PubChem BioAssay (EPA / NIEHS)", "key": {"[1]": {"biological_target": "Nuclear respiratory factor 1 (Homo sapiens) (UniProt Q16656)", "sequence (Q16656 whole entry, looked up)": "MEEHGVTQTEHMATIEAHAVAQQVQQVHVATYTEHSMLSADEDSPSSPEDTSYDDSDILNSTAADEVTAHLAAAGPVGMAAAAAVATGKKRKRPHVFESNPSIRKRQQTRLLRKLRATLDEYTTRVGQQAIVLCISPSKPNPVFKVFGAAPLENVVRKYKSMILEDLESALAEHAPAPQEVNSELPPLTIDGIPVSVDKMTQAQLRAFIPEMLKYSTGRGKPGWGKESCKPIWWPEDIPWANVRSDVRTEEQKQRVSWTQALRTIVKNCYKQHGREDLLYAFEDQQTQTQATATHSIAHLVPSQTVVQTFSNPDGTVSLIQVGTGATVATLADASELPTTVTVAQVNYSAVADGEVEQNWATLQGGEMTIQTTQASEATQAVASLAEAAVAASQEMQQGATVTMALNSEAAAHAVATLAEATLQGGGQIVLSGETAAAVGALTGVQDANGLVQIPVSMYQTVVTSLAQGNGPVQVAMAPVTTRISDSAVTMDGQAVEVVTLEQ", "experiment": "ATG_NRF1_CIS: Attagene CIS-FACTORIAL HepG2 Assay for human Nuclear Respiratory Factor 1 (NRF1) Orphan Gene (AID 2282987)", "details": "HepG2 NRF1 cis-element reporter, Attagene multiplex; actives raise or lower the signal", "method_in_brief": "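Reporter mRNA induction or loss in HepG2 cells after 24 h dosing; cis-regulated reporter constructs report endogenous transcription-factor activity. Quantified by RT-PCR/capillary electrophoresis fluorescence, DMSO-referenced.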"}, "[2]": {"experiment": "ATG_NFI_CIS: Attagene CIS-FACTORIAL HepG2 Assay for human Nuclear Factor I (NFI) (AID 2282989)", "details": "HepG2 cis-regulatory reporter, NFI response element transcription; actives raise or lower the signal", "method_in_brief": "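Read-out: reporter mRNA via RT-PCR plus capillary electrophoresis with fluorescence detection. Transiently transfected HepG2 (endogenous TF activity on cis promoters), 24 h compound exposure; gain or loss of signal fitted against DMSO.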"}, "[3]": {"biological_target": "Myc proto-oncogene protein (Homo sapiens) (UniProt P01106)", "sequence (P01106 whole entry, looked up)": "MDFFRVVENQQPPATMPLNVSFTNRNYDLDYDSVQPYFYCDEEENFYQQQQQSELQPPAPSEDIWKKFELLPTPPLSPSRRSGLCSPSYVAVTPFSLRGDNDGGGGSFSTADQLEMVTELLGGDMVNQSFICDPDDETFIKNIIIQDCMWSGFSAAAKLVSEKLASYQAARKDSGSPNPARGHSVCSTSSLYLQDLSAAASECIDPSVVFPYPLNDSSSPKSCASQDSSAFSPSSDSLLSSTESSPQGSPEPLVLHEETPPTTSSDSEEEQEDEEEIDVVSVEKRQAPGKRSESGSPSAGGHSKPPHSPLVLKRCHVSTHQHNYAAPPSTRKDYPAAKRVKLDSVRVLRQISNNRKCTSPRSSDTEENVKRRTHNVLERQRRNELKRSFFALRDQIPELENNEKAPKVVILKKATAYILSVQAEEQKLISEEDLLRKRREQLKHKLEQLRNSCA", "experiment": "ATG_Myc_CIS: Attagene CIS-FACTORIAL HepG2 Assay for human Myelocytomatosis (Myc) Proto-Oncogene Transcription Factor (AID 2282990)", "details": "HepG2, Attagene cis-reporter transcription factor activity; actives raise or lower the signal", "method_in_brief": "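Transiently transfected HepG2 cells bearing cis-promoter reporter units for endogenous transcription factors; 24 h exposure. Reporter mRNA measured by RT-PCR, 6-FAM primer extension, HpaI cut and capillary electrophoresis; bidirectional fit relative to DMSO.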"}, "[4]": {"experiment": "ATG_NRF2_ARE_CIS: Attagene CIS-FACTORIAL HepG2 Assay for human Nuclear Factor Erythroid 2 Related Factor 2 (NFR2) response to Antioxidant Response Elements (ARE) (AID 2282992)", "details": "HepG2 Attagene ARE/NRF2 reporter, transcription factor activity; actives raise or lower the signal", "method_in_brief": "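Multiplexed reporter mRNA profiling in HepG2 after a 24 h chemical exposure. Curves fitted in both directions relative to DMSO negative control.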"}, "[5]": {"experiment": "ATG_Oct_MLP_CIS: Attagene CIS-FACTORIAL HepG2 Assay for human Octamer-Binding Transcription Factor (Oct) (AID 2282993)", "details": "HepG2 Attagene cis-factorial Oct reporter, mRNA; actives raise or lower the signal", "method_in_brief": "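Read-out: reporter mRNA via RT-PCR plus capillary electrophoresis of 6-FAM-labelled fragments. Transiently transfected HepG2, 24 h exposure, endogenous TF activity on cis elements. Gain or loss of signal fitted relative to DMSO.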"}, "[6]": {"biological_target": "Cellular tumor antigen p53 (Homo sapiens) (UniProt P04637)", "sequence (P04637 whole entry, looked up)": "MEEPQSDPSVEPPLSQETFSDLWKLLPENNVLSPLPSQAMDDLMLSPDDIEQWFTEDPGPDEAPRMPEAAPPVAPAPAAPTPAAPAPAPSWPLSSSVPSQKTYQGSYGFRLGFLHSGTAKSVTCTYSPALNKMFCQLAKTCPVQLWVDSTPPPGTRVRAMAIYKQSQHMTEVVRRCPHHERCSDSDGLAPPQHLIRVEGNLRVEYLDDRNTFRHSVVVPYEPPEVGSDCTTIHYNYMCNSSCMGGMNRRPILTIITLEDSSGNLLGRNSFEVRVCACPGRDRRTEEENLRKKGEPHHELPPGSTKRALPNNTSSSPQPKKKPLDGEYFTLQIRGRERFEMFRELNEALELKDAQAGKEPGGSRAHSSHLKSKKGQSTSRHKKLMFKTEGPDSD", "experiment": "ATG_p53_CIS: Attagene CIS-FACTORIAL HepG2 Assay for human p53 Transcription Factor (AID 2282994)", "details": "HepG2 p53 cis-element reporter, Attagene mRNA; actives raise or lower the signal", "method_in_brief": "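Multiplexed reporter mRNA assay in human HepG2 liver cells; cis-regulated units report endogenous factor activity. Values come from bidirectional curve fitting against DMSO negative control after 24 h treatment.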"}, "[7]": {"experiment": "BSK_3C_TissueFactor: BioMAP Diversity Plus: 3C Assay for Tissue Factor Biomarker Activity (AID 2282997)", "details": "BioMAP 3C HUVEC, tissue factor biomarker readout; actives raise or lower the signal", "method_in_brief": "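HUVEC were treated 24 h, then surface tissue factor measured by ELISA and fitted bidirectionally against DMSO. Parallel SRB total-protein staining assessed overt cytotoxicity at the same time point.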"}, "[8]": {"experiment": "BSK_3C_uPAR: BioMAP Diversity Plus: 3C Assay for Urokinase-type plasminogen activator receptor (uPAR) Biomarker Activity (AID 2282998)", "details": "BioMAP 3C HUVEC, uPAR biomarker ELISA; actives raise or lower the signal", "method_in_brief": "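HUVEC primary cells; 24 h post-dose; uPAR by ELISA; gain or loss of signal fitted bidirectionally vs DMSO baseline.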"}, "[9]": {"experiment": "BSK_3C_VCAM1: BioMAP Diversity Plus: 3C Assay for Vascular cell adhesion molecule 1 (VCAM1) Biomarker Activity (AID 2282999)", "details": "BioMAP 3C HUVEC, VCAM1 ELISA, cytokine-stimulated; actives raise or lower the signal", "method_in_brief": "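Human umbilical vein endothelial cells (3C system), biomarker read by ELISA 24 h after dosing; bidirectional fit against DMSO baseline. Cytotoxicity tracked by SRB total-protein staining in parallel cultures at biomarker time.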"}, "[10]": {"experiment": "BSK_4H_Eotaxin3: BioMAP Diversity Plus: 4H Assay for Eotaxin 3 Biomarker Activity (AID 2283000)", "details": "primary human endothelial cells (HUVEC); actives raise or lower the signal", "method_in_brief": "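Eotaxin-3 (CCL26) levels were measured by ELISA in HUVEC primary cultures 24 h post-dosing. Gain or loss of signal was fitted in both directions, with DMSO serving as baseline and negative control.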"}, "[11]": {"biological_target": "human Peroxisome Proliferator-activated Receptor alpha (PPARa), PPARA (gene 5465) (UniProt Q07869)", "sequence (Q07869 whole entry, looked up, the tested form may be a part)": "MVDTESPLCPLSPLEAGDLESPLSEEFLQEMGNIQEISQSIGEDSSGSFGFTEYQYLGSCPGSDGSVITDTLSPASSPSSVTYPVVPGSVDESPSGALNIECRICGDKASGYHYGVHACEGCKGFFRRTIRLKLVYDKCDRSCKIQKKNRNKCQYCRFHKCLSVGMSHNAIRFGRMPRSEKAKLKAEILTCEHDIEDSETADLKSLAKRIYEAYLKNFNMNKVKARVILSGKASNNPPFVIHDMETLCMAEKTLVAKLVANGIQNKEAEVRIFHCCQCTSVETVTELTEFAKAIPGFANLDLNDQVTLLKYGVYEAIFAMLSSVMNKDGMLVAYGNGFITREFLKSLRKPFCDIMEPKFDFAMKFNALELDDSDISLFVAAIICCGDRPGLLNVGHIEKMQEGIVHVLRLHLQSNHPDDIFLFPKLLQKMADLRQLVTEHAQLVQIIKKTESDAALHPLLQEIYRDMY", "experiment": "ATG_PPARa_TRANS: Attagene TRANS-FACTORIAL HepG2 Assay for human Peroxisome Proliferator-activated Receptor alpha (PPARa) (AID 2283001; active = hit-call score of the fitted dose curve at least 0.9, where 1 is the maximum)", "method_in_brief": "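Measures transcriptional activity of an exogenous chimeric PPARa-Gal4 protein in transiently transfected HepG2 cells after 24 h dosing. Reporter mRNA quantified via RT-PCR and capillary electrophoresis; DMSO served as negative control.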"}, "[12]": {"biological_target": "human Peroxisome Proliferator-activated Receptor delta (PPARd), PPARD (gene 5467) (UniProt Q03181)", "sequence (Q03181 whole entry, looked up, the tested form may be a part)": "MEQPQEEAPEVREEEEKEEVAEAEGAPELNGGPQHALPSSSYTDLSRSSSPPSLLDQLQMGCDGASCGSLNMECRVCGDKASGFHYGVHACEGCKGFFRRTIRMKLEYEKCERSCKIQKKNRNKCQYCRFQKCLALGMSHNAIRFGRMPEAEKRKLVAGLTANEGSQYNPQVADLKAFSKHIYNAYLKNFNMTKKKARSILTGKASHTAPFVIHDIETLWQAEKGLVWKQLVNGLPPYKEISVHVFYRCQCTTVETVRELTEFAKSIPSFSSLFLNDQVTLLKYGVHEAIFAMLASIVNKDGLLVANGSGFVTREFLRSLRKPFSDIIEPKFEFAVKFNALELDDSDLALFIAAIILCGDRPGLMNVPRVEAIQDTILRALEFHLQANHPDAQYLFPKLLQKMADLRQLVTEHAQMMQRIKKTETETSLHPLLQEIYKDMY", "experiment": "ATG_PPARd_TRANS: Attagene TRANS-FACTORIAL HepG2 Assay for human Peroxisome Proliferator-activated Receptor delta (PPARd) (AID 2283002; active = hit-call score of the fitted dose curve at least 0.9, where 1 is the maximum)", "method_in_brief": "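HepG2 cells transiently transfected with GAL4-UAS multiplexed reporter units driven by exogenous chimeric NR-GAL4 proteins; 24 h compound exposure. Reporter mRNA measured by RT-PCR, 6-FAM primer extension, HpaI digestion and capillary electrophoresis; gain of signal fitted relative to DMSO.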"}, "[13]": {"read-out": "Intercellular Adhesion Molecule 1 (ICAM1), ICAM1 (gene 3383)", "experiment": "BSK_3C_ICAM1: BioMAP Diversity Plus: 3C Assay for Intercellular Adhesion Molecule 1 (ICAM1) Biomarker Activity (AID 2283003)", "details": "primary human endothelial cells (HUVEC); actives raise or lower the signal", "method_in_brief": "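Human vascular endothelial primary cells, 3C conditions, 24 h treatment. ICAM-1 by ELISA.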"}, "[14]": {"biological_target": "human Retinoic Acid Receptor beta (RARb), RARB (gene 5915) (UniProt P10826)", "sequence (P10826 whole entry, looked up, the tested form may be a part)": "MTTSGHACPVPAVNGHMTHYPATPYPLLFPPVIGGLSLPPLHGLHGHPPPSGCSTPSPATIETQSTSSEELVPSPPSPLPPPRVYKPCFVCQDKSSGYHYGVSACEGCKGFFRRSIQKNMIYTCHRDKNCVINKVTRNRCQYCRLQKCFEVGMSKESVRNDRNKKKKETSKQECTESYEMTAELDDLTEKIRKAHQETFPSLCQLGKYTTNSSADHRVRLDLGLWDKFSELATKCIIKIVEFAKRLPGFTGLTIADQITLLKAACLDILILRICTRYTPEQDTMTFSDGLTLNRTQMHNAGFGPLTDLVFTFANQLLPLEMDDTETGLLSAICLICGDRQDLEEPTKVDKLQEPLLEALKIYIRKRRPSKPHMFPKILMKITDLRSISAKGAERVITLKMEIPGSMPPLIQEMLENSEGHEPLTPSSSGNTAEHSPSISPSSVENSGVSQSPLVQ", "experiment": "ATG_RARb_TRANS: Attagene TRANS-FACTORIAL HepG2 Assay for human Retinoic Acid Receptor beta (AID 2283004; active = hit-call score of the fitted dose curve at least 0.9, where 1 is the maximum)", "method_in_brief": "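HepG2 cells were transiently transfected with GAL4-UAS reporter units that report activity of exogenous chimeric NR-Gal4 proteins, then exposed to compound for 24 h. Reporter mRNA was quantified by RT-PCR with capillary electrophoresis fluorescence, as gain of signal over DMSO.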"}, "[15]": {"biological_target": "Peroxisome proliferator-activated receptor gamma (Homo sapiens) (UniProt P37231)", "sequence (P37231 whole entry, looked up, the tested form may be a part)": "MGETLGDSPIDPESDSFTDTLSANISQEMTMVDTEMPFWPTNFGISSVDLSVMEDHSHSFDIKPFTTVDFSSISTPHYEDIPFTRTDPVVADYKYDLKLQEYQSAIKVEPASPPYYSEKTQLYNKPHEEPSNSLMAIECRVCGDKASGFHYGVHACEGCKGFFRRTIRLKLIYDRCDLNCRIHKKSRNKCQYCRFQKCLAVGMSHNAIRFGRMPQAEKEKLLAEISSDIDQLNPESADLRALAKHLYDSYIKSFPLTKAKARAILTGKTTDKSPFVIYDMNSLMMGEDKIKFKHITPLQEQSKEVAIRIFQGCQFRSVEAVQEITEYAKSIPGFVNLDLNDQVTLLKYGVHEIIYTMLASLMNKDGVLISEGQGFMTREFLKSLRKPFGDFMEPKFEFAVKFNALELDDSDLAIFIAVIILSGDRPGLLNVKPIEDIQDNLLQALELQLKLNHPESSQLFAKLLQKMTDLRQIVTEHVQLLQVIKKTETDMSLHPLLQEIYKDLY", "experiment": "ATG_PPARg_TRANS: Attagene TRANS-FACTORIAL HepG2 Assay for human Peroxisome Proliferator-activated Receptor-gamma (PPARg) (AID 2283007; active = hit-call score of the fitted dose curve at least 0.9, where 1 is the maximum)", "method_in_brief": "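Chimeric NR-Gal4 transactivation is measured in transiently transfected HepG2 cells by reporter mRNA induction at 24 h. Detection uses RT-PCR with fluorescent labelling and capillary electrophoresis; DMSO defines baseline.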"}, "[16]": {"biological_target": "Nuclear receptor subfamily 1 group I member 2 (Homo sapiens) (UniProt O75469)", "sequence (O75469 whole entry, looked up, the tested form may be a part)": "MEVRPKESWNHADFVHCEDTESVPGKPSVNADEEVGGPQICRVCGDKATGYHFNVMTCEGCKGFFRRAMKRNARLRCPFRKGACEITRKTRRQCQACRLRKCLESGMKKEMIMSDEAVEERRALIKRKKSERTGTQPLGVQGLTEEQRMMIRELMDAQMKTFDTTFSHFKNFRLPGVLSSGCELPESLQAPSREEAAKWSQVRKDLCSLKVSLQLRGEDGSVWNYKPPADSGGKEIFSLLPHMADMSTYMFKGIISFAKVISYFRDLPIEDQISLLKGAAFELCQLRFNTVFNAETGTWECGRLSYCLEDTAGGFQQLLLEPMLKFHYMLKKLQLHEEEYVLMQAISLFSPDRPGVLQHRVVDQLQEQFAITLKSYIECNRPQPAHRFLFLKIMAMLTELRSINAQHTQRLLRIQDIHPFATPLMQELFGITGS", "experiment": "ATG_PXR_TRANS: Attagene TRANS-FACTORIAL HepG2 Assay for human Pregnane X Receptor (PXR) (AID 2283008; active = hit-call score of the fitted dose curve at least 0.9, where 1 is the maximum)", "method_in_brief": "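Measures mRNA induction of a GAL4-UAS-driven reporter in human HepG2 cells transiently expressing PXR fused to Gal4, following 24 h treatment. DMSO served as negative control and baseline.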"}, "[17]": {"biological_target": "human Retinoic Acid Receptor gamma (RARg), RARG (gene 5916) (UniProt P13631)", "sequence (P13631 whole entry, looked up, the tested form may be a part)": "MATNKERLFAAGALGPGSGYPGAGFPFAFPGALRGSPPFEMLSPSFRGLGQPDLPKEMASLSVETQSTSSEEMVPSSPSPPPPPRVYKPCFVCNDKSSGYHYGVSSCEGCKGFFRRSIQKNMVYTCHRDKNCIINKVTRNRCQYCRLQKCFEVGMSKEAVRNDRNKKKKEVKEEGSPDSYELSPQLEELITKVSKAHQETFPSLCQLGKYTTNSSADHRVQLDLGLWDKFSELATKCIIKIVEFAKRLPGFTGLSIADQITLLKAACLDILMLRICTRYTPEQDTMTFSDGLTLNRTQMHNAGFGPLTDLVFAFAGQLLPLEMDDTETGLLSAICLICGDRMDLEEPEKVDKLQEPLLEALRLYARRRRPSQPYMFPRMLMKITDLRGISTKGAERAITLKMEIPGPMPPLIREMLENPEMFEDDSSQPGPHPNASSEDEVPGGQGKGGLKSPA", "experiment": "ATG_RARg_TRANS: Attagene TRANS-FACTORIAL HepG2 Assay for human Retinoic Acid Receptor gamma (RARg) (AID 2283009; active = hit-call score of the fitted dose curve at least 0.9, where 1 is the maximum)", "method_in_brief": "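HepG2, RARg-GAL4 TRANS system, 24 h exposure; reporter mRNA by RT-PCR + CE fluorescence; increase over DMSO.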"}, "[18]": {"biological_target": "Retinoic acid receptor alpha (Homo sapiens) (UniProt P10276)", "sequence (P10276 whole entry, looked up, the tested form may be a part)": "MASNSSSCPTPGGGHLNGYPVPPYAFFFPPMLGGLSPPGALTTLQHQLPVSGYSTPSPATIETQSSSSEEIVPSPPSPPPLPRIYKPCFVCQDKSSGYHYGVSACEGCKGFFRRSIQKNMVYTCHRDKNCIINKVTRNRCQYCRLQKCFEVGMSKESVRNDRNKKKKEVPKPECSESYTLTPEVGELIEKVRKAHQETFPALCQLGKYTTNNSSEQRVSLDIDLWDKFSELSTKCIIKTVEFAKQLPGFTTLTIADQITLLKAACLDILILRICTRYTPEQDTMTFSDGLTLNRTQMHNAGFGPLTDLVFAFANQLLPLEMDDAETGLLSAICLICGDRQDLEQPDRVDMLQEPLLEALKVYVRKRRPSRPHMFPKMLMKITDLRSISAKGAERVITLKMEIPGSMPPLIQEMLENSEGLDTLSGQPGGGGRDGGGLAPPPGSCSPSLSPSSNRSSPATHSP", "experiment": "ATG_RARa_TRANS: Attagene TRANS-FACTORIAL HepG2 Assay for human Retinoic Acid Receptor alpha (RARa) (AID 2283005; active = hit-call score of the fitted dose curve at least 0.9, where 1 is the maximum)", "method_in_brief": "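HepG2 transiently transfected with multiplex GAL4-UAS reporter units including a human RARa–GAL4 chimera; 24 h compound exposure. Reporter mRNA quantified by RT-PCR, 6-FAM labeling and capillary electrophoresis; gain of signal versus DMSO.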"}, "[19]": {"experiment": "ATG_NF_kB_CIS: Attagene CIS-FACTORIAL HepG2 Assay for human Nuclear Factor Kappa B (NF-kB) (AID 2282991)", "details": "HepG2 Attagene cis-factorial NF-kB reporter mRNA; actives raise or lower the signal", "method_in_brief": "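DMSO served as negative control and baseline for bidirectional curve fitting. Transiently transfected HepG2 cells were dosed for 24 h, then reporter transcripts were measured by RT-PCR with capillary electrophoresis detection.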"}, "[20]": {"experiment": "BSK_3C_Proliferation: Cell Proliferation Assessment in the BioMAP Diversity Plus: 3C Assay (AID 2283006)", "details": "primary human endothelial cells (HUVEC)", "method_in_brief": "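Proliferation of human vascular endothelial primary cells after 48 h dosing, quantified as SRB-stained protein at 560 nm relative to DMSO.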"}}, "note": "Records with an inconclusive call do not appear. Activity calls are given as the source filed them. The calls were made as follows, unless noted: active = hit-call score of the fitted dose curve at least 0.9, where 1 is the maximum; inactive = score below 0.9."}
{"smiles": "CCCCSP(=O)(SCCCC)SCCCC", "values": [{"measurement": "outcome", "setting": "[1]", "value": "inactive"}, {"measurement": "outcome", "setting": "[2]", "value": "inactive"}, {"measurement": "AC50", "setting": "[3]", "value": "83.2 µM (active)"}, {"measurement": "AC50", "setting": "[4]", "value": "18.3 µM (active)"}, {"measurement": "AC50", "setting": "[5]", "value": "11.8 µM (active)"}, {"measurement": "outcome", "setting": "[6]", "value": "inactive"}, {"measurement": "outcome", "setting": "[7]", "value": "inactive"}, {"measurement": "AC50", "setting": "[8]", "value": "28.7 µM (active)"}, {"measurement": "outcome", "setting": "[9]", "value": "inactive"}, {"measurement": "outcome", "setting": "[10]", "value": "inactive"}, {"measurement": "outcome", "setting": "[11]", "value": "inactive"}, {"measurement": "outcome", "setting": "[12]", "value": "inactive"}, {"measurement": "outcome", "setting": "[13]", "value": "inactive"}, {"measurement": "outcome", "setting": "[14]", "value": "inactive"}, {"measurement": "AC50", "setting": "[15]", "value": "30.5 µM (active)"}, {"measurement": "outcome", "setting": "[16]", "value": "inactive"}, {"measurement": "outcome", "setting": "[17]", "value": "inactive"}]}
{"smiles": "Cc1cc(C2CC2)nc(Nc2ccccc2)n1", "values": [{"measurement": "AC50", "setting": "[1]", "value": "76 µM (active)"}, {"measurement": "AC50", "setting": "[2]", "value": "29.3 µM (active)"}, {"measurement": "outcome", "setting": "[3]", "value": "inactive"}, {"measurement": "AC50", "setting": "[4]", "value": "13 µM (active)"}, {"measurement": "AC50", "setting": "[5]", "value": "15.7 µM (active)"}, {"measurement": "outcome", "setting": "[6]", "value": "inactive"}, {"measurement": "outcome", "setting": "[8]", "value": "inactive"}, {"measurement": "outcome", "setting": "[9]", "value": "inactive"}, {"measurement": "AC50", "setting": "[10]", "value": "9.49 µM (active)"}, {"measurement": "outcome", "setting": "[11]", "value": "inactive"}, {"measurement": "outcome", "setting": "[12]", "value": "inactive"}, {"measurement": "outcome", "setting": "[13]", "value": "inactive"}, {"measurement": "outcome", "setting": "[18]", "value": "inactive"}, {"measurement": "outcome", "setting": "[16]", "value": "inactive"}, {"measurement": "outcome", "setting": "[17]", "value": "inactive"}]}
{"smiles": "CNC(=O)ON=C(C)SC", "values": [{"measurement": "outcome", "setting": "[1]", "value": "inactive"}, {"measurement": "outcome", "setting": "[2]", "value": "inactive"}, {"measurement": "outcome", "setting": "[3]", "value": "inactive"}, {"measurement": "outcome", "setting": "[19]", "value": "inactive"}, {"measurement": "outcome", "setting": "[4]", "value": "inactive"}, {"measurement": "outcome", "setting": "[5]", "value": "inactive"}, {"measurement": "outcome", "setting": "[6]", "value": "inactive"}, {"measurement": "outcome", "setting": "[8]", "value": "inactive"}, {"measurement": "outcome", "setting": "[9]", "value": "inactive"}, {"measurement": "outcome", "setting": "[10]", "value": "inactive"}, {"measurement": "outcome", "setting": "[11]", "value": "inactive"}, {"measurement": "outcome", "setting": "[12]", "value": "inactive"}, {"measurement": "outcome", "setting": "[13]", "value": "inactive"}, {"measurement": "outcome", "setting": "[20]", "value": "inactive"}, {"measurement": "outcome", "setting": "[16]", "value": "inactive"}]}
